Assay results reported in PubChem BioAssay (NCATS).
Inconclusive results are not listed. Activity calls are given as the source filed them. Calls follow the shape of the dose curve; as a rule, active = well fitted inhibition curve with a large enough effect; inconclusive = small, poorly fitted or top-dose-only effect; inactive = no such curve, though single readings can be large or run the other way.

Assay: qHTS assay to identify inhibitors of the type 1 interferon - major histocompatibility complex class I in skeletal muscle: Counter screen cell viability and HiBit confirmation (AID 1347412); also: nearly all actives have a fitted effect of over 60% in size
Settings: iHSKM muscle cells + IFN-b, HiBiT or CellTiter-Glo, 24 h; HiBiT
Method in brief: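 Luminescence read-out: Nano-Glo HiBiT lytic signal from C-terminally HiBiT-tagged HLA-B in CRISPR-edited human myoblasts, plus CellTiter Glo ATP as viability counter screen. IFN-beta 4.0 ng/ml; 24 hrs treatment at 37 C, 5% CO2.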
Potency is read from the fitted curve at half-maximal effect.

SMILES | Potency
COc1cc2ncnc(Nc3ccc(F)c(Cl)c3)c2cc1NC(=O)/C=C/CN1CCCCC1 | 19.8 µM (active)
CCOc1cc2ncc(C#N)c(Nc3ccc(F)c(Cl)c3)c2cc1NC(=O)/C=C/CN(C)C | 1.98 µM (active)
CCOc1cc(C(=O)N2CCC(N3CCN(C)CC3)CC2)ccc1Nc1ncc2c(n1)N(C1CCCC1)c1ccccc1C(=O)N2C | 12.5 µM (active)
